In PubChem BioAssay (Tox21) one finds Potency and activity change, positive = activation data, which are given here for seven molecules.

Molecules are shown by their SMILES. Where “and” joins values, the source holds several entries; their conditions need not be identical. Equal entries are not always repeated. Values without a mark were called inactive. Results filed as inconclusive are left out. Calls of active or inactive are those of the source. Unless noted, calls follow the shape of the dose curve; as a rule, active = well fitted curve in the direction sought with a large enough effect in the repeat runs; inconclusive = weak or mixed curves; inactive = no such curve, though single readings can be large; an effect the other way counts as inactive or inconclusive.

Assay [1] is described as follows: qHTS assay to identify small molecule agonists of the constitutive androstane receptor (CAR) signaling pathway - cell viability counter screen (AID 1224836). Also: nearly all actives have a fitted effect of over 45% in size. Also: potency is read from the fitted curve at half-maximal effect. Put shortly:
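Counter screen multiplexed with the CAR reporter readout: HepG2 cells co-transfected with hCAR and the CYP2B6-2.2kb construct receive a 15-concentration compound series and 0.75 uM PK11195 (final), then CellTiter-Fluor fluorescence is read after 23 h.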

Assay [2] in a line: qHTS assay to identify small molecule antagonists of the constitutive androstane receptor (CAR) signaling pathway - cell viability counter screen (AID 1224837). Also: nearly all actives have a fitted effect of over 45% in size. Also: potency is read from the fitted curve at half-maximal effect. Put shortly:
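In quantitative HTS format, compounds at 15 concentrations were applied to HepG2 cells double-transfected with hCAR and CYP2B6-2.2kb under 50 nM CITCO stimulation; live-cell protease activity was read after 23 hr via CellTiter-Fluor.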

In assay [3] the target is Nuclear receptor subfamily 1 group I member 3 (Homo sapiens) (UniProt Q14994). Description: qHTS assay to identify small molecule antagonists of the constitutive androstane receptor (CAR) signaling pathway (AID 1224838). Also: nearly all actives have a fitted effect of over 40% in size. Also: potency is read from the fitted curve at half-maximal effect. The method, boiled down:
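CITCO-stimulated (50 nM final) HepG2 cells stably transfected with hCAR and CYP2B6-2.2kb luciferase were exposed to compounds at 15 concentrations for 24 h at 37 C/5% CO2. A luciferase reagent was added and luminescence recorded after 30 min.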

For assay [4] the target is unchanged. Briefly: qHTS assay to identify small molecule agonists of the constitutive androstane receptor (CAR) signaling pathway (AID 1224839). Also: nearly all actives have a fitted effect of over 15% in size. Also: potency is read from the fitted curve at half-maximal effect. The method, boiled down: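 A 15-concentration quantitative screen uses HepG2 cells co-transfected stably with human CAR and CYP2B6-2.2kb reporter. Treatment lasts 24 h with 0.75 uM PK11195 final present; ONE-Glo luminescence is the signal.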
(In qHTS, concentration-response curves come from the screen itself.)

Assay [5] can be described thus: qHTS assay to identify small molecule antagonists of the estrogen related receptor signaling pathway with the pleiotropic PPARgamma coactivator (PGC) from Tox21 10K library - cell viability counter screen (AID 1224840; active = well fitted cell-killing curve with a large enough effect in the repeat runs, not every such curve was filed as active; also: nearly all actives have a fitted effect of over 40% in size; also: potency is read from the fitted curve at half-maximal effect). Put shortly:
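Viability counter screen, PGC/ERR cells: 17.5 h compound exposure at 37 C, CellTiter-Fluor fluorescence endpoint.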

Assay [6] is described as follows: qHTS assay to identify small molecule antagonists of the estrogen related receptor signaling pathway with the pleiotropic PPARgamma coactivator (PGC) from Tox21 10K library (AID 1224841; call rule not given here; also: actives are mostly falling curves and most rising ones were filed inactive; nearly all actives have a fitted effect of over 50% in size). Put shortly: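 In the PGC/ERR line, DMSO solutions of test chemicals are pin-delivered to 2,000 cells/well six hours after dispensing. Following eighteen hours' incubation, One-Glo reagent is added and luminescence recorded.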

A short description of assay [7]: qHTS assay to identify small molecule agonists of the estrogen related receptor signaling pathway with the pleiotropic PPARgamma coactivator (PGC) from Tox21 10K library (AID 1224842). Also: nearly all actives have a fitted effect of over 15% in size. The method, boiled down:
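Luminescence from One-Glo (30 min, room temperature) measured after PGC/ERR cells had 18 h at 37 C with pinned compound (23 nL in DMSO). Cells had been seeded at 2,000 per well and pre-incubated 6 h.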

Assay [8] addresses Thyrotropin receptor (Homo sapiens) (UniProt P16473). Description: qHTS assay to identify small molecule agonists of the thyroid stimulating hormone receptor (TSHR) signaling pathway (AID 1224843; calls by dose curve; also: nearly all actives have a fitted effect of over 45% in size). Put shortly: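 A cell-based cAMP HTRF format was run in TSHR-transfected HEK293 cells, 800 per well. Treatment: 30 min, room temperature. Detection: 1 h with labelled cAMP and anti-cAMP cryptate. Concentration-response over 15 points, three replicates.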

A short description of assay [9]: qHTS assay to identify small molecule agonists of the hypoxia (HIF-1) signaling pathway - cell viability counter screen (AID 1224844; calls by dose curve; also: nearly all actives have a fitted effect of over 50% in size). The method, boiled down: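 Same wells as the HIF-1 reporter screen; ME-180 cells carrying HRE-bla, 17 hr treatment at 37C; CellTiter-Glo luminescence read after 30 min at room temperature.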
Assay [10] in a line: qHTS assay to identify small molecule agonists of H2AX (AID 1224845; active = well fitted activation curve with a large enough effect in the signal ratio in the repeat runs, not every such curve was filed as active; the % refers to the signal ratio). The method, boiled down: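 Phospho-H2AX Ser139 measured by HTRF (ex 320 nm; em 665 and 620 nm) after 24 hr antibody incubation. Compounds, 15 concentrations, 0.76% DMSO, were applied to CHO-K1 cells for 3hr at 37C before lysis.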
A short description of assay [11]: qHTS assay to identify small molecule agonists of the hypoxia (HIF-1) signaling pathway (AID 1224846; active = well fitted activation curve with a large enough effect in the signal ratio in the repeat runs, not every such curve was filed as active; the % refers to the signal ratio). The method, boiled down:
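In ME-180 cells bearing an HRE-bla construct, 17 h treatment with DMSO-dissolved compounds at 37C was followed by CCF4-AM loading to quantify reporter induction.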

Assay [12] is described as follows: qHTS assay to identify small molecule agonists of H2AX - cell viability counter screen (AID 1224847; calls by dose curve; also: nearly all actives have a fitted effect of over 30% in size; also: potency is read from the fitted curve at half-maximal effect). The method, boiled down:
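We seed wild-type CHO-K1 cells overnight, treat them for 3 hr at 37C with compounds in 15-concentration series, and quantify remaining viability by CellTiter-Glo luminescence.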

Assay [13] is described as follows: qHTS assay to identify small molecule antagonists of the estrogen related receptor (ERR) signaling pathway from Tox21 library (AID 1224848). Also: nearly all actives have a fitted effect of over 50% in size. Also: potency is read from the fitted curve at half-maximal effect. The method, boiled down: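 ERR cell line, 2,000 cells/well. 6 h settle, then compound (DMSO) added; 18 h at 37 C; ONE-Glo luminescence after 30 min RT.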
Assay [14] is described as follows: qHTS assay to identify small molecule agonists of the estrogen related receptor (ERR) signaling pathway from Tox21 library (AID 1224849; calls by dose curve; also: nearly all actives have a fitted effect of over 15% in size). Conditions: ERR reporter cell line, ONE-Glo luciferase, 18 h. The method, boiled down:
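Reporter cells (ERR, NTP source) treated with Tox21 10K compounds 18 h, 37 C. Readout: ONE-Glo luminescence, 30 min RT.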

Assay [15] is described as follows: qHTS RealTime-Glo MT Cell Viability Assay in HepG2 cells - 24 hour (AID 1224867). Also: nearly all actives have a fitted effect of over 50% in size. The method, boiled down: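 Tox21 10K library screened in qHTS format on HepG2 cells carrying RealTime-Glo reagents. Compounds were added after a 5 h preincubation, and the luminescent signal from continuous culture was measured repeatedly during 40 h treatment.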
Assay [16] can be described thus: qHTS RealTime-Glo MT Cell Viability Assay in HEK293 cells - 32 hour (AID 1224868). Also: nearly all actives have a fitted effect of over 50% in size. Also: potency is read from the fitted curve at half-maximal effect. The method, boiled down:
(§1)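 Luminescence generated by NanoLuc from substrate produced by living HEK293 cells served as the viability signal. Each value reflects the reading at its stated time point during continuous 40 h compound exposure at 37 C.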

Assay [17] can be described thus: A CellTox Green Cytotoxicity Assay to monitor cytotoxicity in HEK293 cells - 0 hour (AID 1224869). Also: nearly all actives have a fitted effect of over 50% in size. Put shortly:
(§2)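 Homogeneous no-lysis format: HEK293 cell suspension mixed with CellTox Green reagent, seeded, incubated 5 h at 37 C/5% CO2, then dosed by pintool with compound in DMSO.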

The nature of assay [18]: qHTS RealTime-Glo MT Cell Viability Assay in HepG2 cells - 40 hour (AID 1224870). Also: nearly all actives have a fitted effect of over 50% in size. The method, boiled down:
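Real-time viability: cells seeded at 600 per well together with NanoLuc and cell-permeant prosubstrate, compounds added after 5 h incubation. Luminescence tracked at 0, 8, 16, 24, 32 and 40 h of exposure.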

Assay [19] can be described thus: A CellTox Green Cytotoxicity Assay to monitor cytotoxicity in HEK293 cells - 40 hour (AID 1224871). Also: nearly all actives have a fitted effect of over 45% in size. Put shortly: as §2
A short description of assay [20]: qHTS RealTime-Glo MT Cell Viability Assay in HEK293 cells - 16 hour (AID 1224872). The method, boiled down:
as §1
% is scaled to controls: 0 for no effect and ±100 for the full control effect.

Thyrotropin receptor (Homo sapiens), sequence (P16473 whole entry, looked up): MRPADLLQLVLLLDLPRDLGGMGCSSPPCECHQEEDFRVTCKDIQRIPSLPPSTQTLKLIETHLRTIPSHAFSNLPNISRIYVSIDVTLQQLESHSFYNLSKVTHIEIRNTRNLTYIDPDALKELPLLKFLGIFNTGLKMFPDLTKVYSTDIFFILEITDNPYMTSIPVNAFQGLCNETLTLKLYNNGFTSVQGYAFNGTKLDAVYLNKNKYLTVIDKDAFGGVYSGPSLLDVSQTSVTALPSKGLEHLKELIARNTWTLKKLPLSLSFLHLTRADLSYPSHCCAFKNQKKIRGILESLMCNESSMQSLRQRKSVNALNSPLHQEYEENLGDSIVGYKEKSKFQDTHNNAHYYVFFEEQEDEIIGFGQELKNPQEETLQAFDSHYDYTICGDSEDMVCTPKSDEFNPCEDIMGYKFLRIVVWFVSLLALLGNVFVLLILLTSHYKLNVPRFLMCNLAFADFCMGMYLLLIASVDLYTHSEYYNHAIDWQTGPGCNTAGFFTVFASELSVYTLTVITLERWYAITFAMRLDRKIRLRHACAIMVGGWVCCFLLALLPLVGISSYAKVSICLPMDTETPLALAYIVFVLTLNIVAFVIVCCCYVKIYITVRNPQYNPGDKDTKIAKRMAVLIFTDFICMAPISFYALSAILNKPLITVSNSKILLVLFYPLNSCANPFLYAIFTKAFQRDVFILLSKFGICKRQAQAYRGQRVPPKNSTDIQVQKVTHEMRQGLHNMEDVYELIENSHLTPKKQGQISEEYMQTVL
Nuclear receptor subfamily 1 group I member 3 (Homo sapiens), sequence (Q14994 whole entry, looked up): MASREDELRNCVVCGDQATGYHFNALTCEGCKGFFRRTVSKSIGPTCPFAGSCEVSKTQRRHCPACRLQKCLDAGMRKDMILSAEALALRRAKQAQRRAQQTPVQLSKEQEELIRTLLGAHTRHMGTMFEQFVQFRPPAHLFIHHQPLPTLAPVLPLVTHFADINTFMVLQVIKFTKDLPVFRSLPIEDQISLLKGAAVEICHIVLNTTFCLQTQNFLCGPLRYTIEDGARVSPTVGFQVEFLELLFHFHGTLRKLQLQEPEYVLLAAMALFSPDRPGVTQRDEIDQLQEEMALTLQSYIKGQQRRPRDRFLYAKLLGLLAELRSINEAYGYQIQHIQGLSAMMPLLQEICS

As for `COc1ccc(Cc2cnc(N)nc2N)cc1OC`, the Potency result in assay [1], in assay [2], in assay [3], in assay [4], in assay [5] and in assay [6] was “inactive” throughout. The Potency entry in assay [7], in assay [8], in assay [9], in assay [10], in assay [11] and in [12] was “inactive” in each case. The Potency result in assay [13], in [15], in assay [16], in assay [17], in [18] and in assay [19] was “inactive” in each case. In addition, the Potency result in assay [20] was “inactive”. The activity change, positive = activation in [14] (at 42.5 µM (top of the series)) was 4.01%.

`Cc1occc(=O)c1OC(=O)C(C)C`: the Potency result in assay [1], in assay [2], in assay [3], in assay [4], in [5] and in [6] was “inactive” in each case. Also, the Potency entry in assay [7], in assay [8], in assay [9], in assay [10], in assay [11] and in assay [12] was “inactive” in each case. For the same molecule, the Potency result in assay [13], in [15], in [17], in assay [18], in assay [19] and in assay [20] was “inactive” each time. Moreover, the activity change, positive = activation in assay [14] (at 92.4 µM (top of the series)) is 1.53%.

`N[C@@H]1CONC1=O`: the Potency entry in assay [1], in assay [2], in assay [3], in [4], in assay [5] and in assay [6] was “inactive” throughout. The Potency result in assay [7], in [8], in [10], in assay [12], in assay [13] and in [15] was “inactive” in each case. For the same molecule, the Potency entry in assay [16], in assay [17], in assay [18], in assay [19] and in assay [20] was “inactive” each time. Besides, the activity change, positive = activation in assay [14] (at 42.5 µM (top of the series)) is 7.16%.

Take `C[N+]1([O-])CCOCC1`: the Potency entry in assay [1], in assay [2], in [3], in assay [4], in assay [5] and in assay [6] was “inactive” each time. Further, the Potency result in [7], in assay [8], in assay [9], in assay [10], in [11] and in assay [12] was “inactive” each time. Further, the Potency entry in [13], in assay [15], in assay [16], in assay [17], in [18] and in assay [19] was “inactive” each time. The Potency result in [20] is “inactive”. The activity change, positive = activation in assay [14] (at 92.4 µM (top of the series)) is -0.0985%.

For the molecule `CCc1ccc(C(c2ccc(CC)cc2)C(Cl)Cl)cc1`, the Potency result in assay [1], in [2], in assay [3], in assay [5], in assay [9] and in assay [10] was “inactive” throughout. Besides, the Potency result in [11], in assay [15], in assay [17] and in [18] was “inactive” each time. The Potency in [4] is 22 µM (active); in assay [12], 115 µM (active).

`Cc1c(O)cccc1C(=O)N[C@@H](CSc1ccccc1)[C@H](O)CN1C[C@H]2CCCC[C@H]2C[C@H]1C(=O)NC(C)(C)C`: the Potency is 26.6 µM (active) and 23.7 µM (active) in assay [1]; 26.6 µM (active) and 11.9 µM (active) in assay [2]; 59.5 µM (active) and 26.6 µM (active) in assay [3]; 9.43 µM (active) in [5]; 15 µM (active) and 18.8 µM (active) in [13]; 19 µM (active) in assay [16]. The Potency result in [4], in assay [7], in [8], in assay [10], in [17] and in assay [19] was “inactive” throughout. In addition, the activity change, positive = activation in assay [14] (at 42.5 µM (top of the series)) was -54.6%; in assay [14] (at 92.4 µM (top of the series)), -64.1%.

For `CC1=C(C=O)C(C)(C)CC=C1`, the Potency result in assay [1], in [2], in assay [3], in assay [4], in assay [5] and in [6] was “inactive” throughout. The Potency result in assay [7], in assay [8], in assay [10], in [11], in assay [13] and in assay [15] was “inactive” in each case. Besides, the Potency result in [16], in assay [17], in assay [18], in [19] and in assay [20] was “inactive” in each case. Moreover, in assay [14] (at 92.4 µM (top of the series)), the activity change, positive = activation was 0.302%.
